Data: PubChem BioAssay (NCI)
About 83,000 compounds went through this panel and 20% of them were active in at least one assay; those are over-represented in the sample as a whole.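 The test compound was applied at a single concentration to cells in 96-well plates for 48 hours, and percent growth was recorded.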 A number with no mark means an inactive call. The source made the active and inactive calls. Rule for the calls: active = growth percent below 10; inactive = the rest.

What was measured:
Assay in all cases: NCI-60 one-dose screen, 48 h (100 = growth as untreated, 0 = no growth, -100 = all killed)
Settings in all cases: 10 µM unless noted
[1] = test system: NCI-H23 lung
[2] = test system: NCI-H322M lung
[3] = test system: HOP-62 NSCLC
[4] = test system: NCI-H460 lung
[5] = test system: HOP-92 NSCLC
[6] = test system: NCI-H522 lung
[7] = test system: A549/ATCC NSCLC
[8] = test system: 786-0 renal
[9] = test system: COLO 205 colon
[10] = test system: DU-145 prostate
[11] = test system: K-562 leukemia
[12] = test system: MALME-3M melanoma
[13] = test system: MDA-MB-231 breast
[14] = test system: SF-268 CNS
[15] = test system: SF-539 CNS
[16] = test system: UACC-257 melanoma
[17] = test system: M14 melanoma
[18] = test system: HCT-15 colon
[19] = test system: RXF 393 renal
[20] = test system: SF-295 CNS

Row | SMILES | growth [1] | growth [2] [%] | growth [3] [%] | growth [4] | growth [5] | growth [6] | growth [7] | growth [8] [%] | growth [9] | growth [10] | growth [11] | growth [12] [%] | growth [13] | growth [14] [%] | growth [15] | growth [16] | growth [17] [%] | growth [18] [%] | growth [19] | growth [20]
1 | COc1nc2c(c(=O)n1C)N=C1c3ccccc3C(=O)C1C(c1ccccc1)N2 (stereo unspecified) | 94.1% | 104 | 86.9 | 103% | 89.2% | 102% | 91.5% | 84.7 | 106% | 94.6% | 74.8% | 83.2 | 89.2% | 85.3 | 93.7% | 96.7% | 82.9 | 90.5 | – | –
2 | O=C(Cc1ccccc1)NC(c1ccc(Cl)cc1)c1c(O)ccc2ccccc12 (stereo unspecified) | 4.5% (active) | 15.4 | 30.9 | 5.44% (active) | -19.9% (active) | -8.23% (active) | 9.06% (active) | 26 | -38.6% (active) | 33.6% | 8.85% (active) | – | -15.7% (active) | 29.2 | 40% | -9.13% (active) | 16.3 | 15.4 | -6.64% (active) | -36.4% (active)
3 | CC(=O)n1cc(-c2c[nH]c3ccccc23)c(-c2ccc(Cl)cc2)n1 | 76.2% | 83.6 | 66.3 | 82.3% | 79.7% | 74.8% | 93.7% | 78.9 | 92.4% | 96.3% | 94.3% | 87.2 | – | 86.5 | 81.7% | 103% | 76.1 | 80.9 | 80.6% | 75.3%
4 | O=C(c1ccccc1)N(C(=S)NCCc1ccc(Cl)cc1)c1ccc(Cl)cc1 | 74.7% | 75.9 | 91.3 | 80.1% | 76.3% | 92.1% | 82.4% | 57.2 | 61.6% | 29.3% | 4.72% (active) | – | 91.7% | 33.2 | 36.9% | 71.2% | 71.2 | 47.6 | – | 68.3%
5 | CN(CCc1ccccc1)C(=S)N(C(=O)c1ccc([N+](=O)[O-])cc1)c1ccc(Cl)cc1 | 97.5% | 102 | 102 | 102% | 67% | 100% | 98.2% | 88 | 109% | 73.1% | 40.6% | – | 101% | 91.7 | 92.6% | 101% | 94.8 | 83.9 | – | 110%
6 | CSc1nc2c(c(=O)[nH]1)N=C1c3ccccc3C(=O)C1C(c1ccccc1)N2 (stereo unspecified) | 62% | 69.4 | 45.5 | 12.3% | 59.5% | 82.2% | 51.6% | 46 | 33.5% | 75.4% | 34.8% | 34.8 | 82.6% | 47.9 | 25.6% | 74.5% | 29.4 | 36.8 | – | –
7 | COc1cc([C@@H]2NC(=O)NC(C)=C2C(=O)Nc2nc(-c3ccc(Cl)cc3)cs2)ccc1O | 96.3% | 95.4 | 86.1 | 102% | 103% | 84% | 97.1% | 98.4 | 116% | 102% | 99.9% | 95.4 | 92.6% | 94 | 95.7% | 104% | 94.2 | 100 | – | 98.2%
8 | COc1ccc(-c2nsc3c2NC(=O)CC3c2ccsc2)cc1 (stereo unspecified) | 39.6% | 42.4 | 33.5 | 6.14% (active) | 71.9% | 11.6% | 27.4% | 29.8 | -77.3% (active) | -8.61% (active) | 13.3% | 43.6 | – | 47.1 | -7.51% (active) | 77.3% | 18 | 13.8 | 18% | 2.29% (active)
9 | O=C(CCN1C(=O)c2ccccc2C1=O)Nc1ccc(Cl)cc1 | 66.4% | 82.2 | 54.8 | 44.1% | 64.3% | 66.3% | 79.2% | 65.8 | 118% | 67.2% | 60.7% | – | 114% | 73.6 | 86.5% | 98.2% | 92.7 | 61.7 | – | 28.4%
